From ChEMBL document CHEMBL1157539, “Thousands of chemical starting points for antimalarial lead identification” (Nature, 2010)

Test system: Plasmodium falciparum
Test: GSK_TCMDC: Inhibition of Plasmodium falciparum Dd2 in whole red blood cells, using parasite LDH activity as an index of growth. Test compounds present at 2uM
Format: functional

| SMILES | Inhibition [%] |
| --- | --- |
| COc1ccc(F)cc1-c1ccccc1CNC(=O)CN(C)S(=O)(=O)c1cc(C)cc(Cl)c1C | 73 |
| CC(C)c1cccc(C(NC(=O)[C@H]2Cc3ccccc3CN2C(=O)c2cccc(N3CCOCC3)c2)C2CCCC2)c1 (stereo not given in full) | 96 |
| Cn1nc(-c2cccc(CNCc3ccccc3)c2)c2cnc(NC3CCCC3)nc21 | 11 |
| Clc1cccc(Cl)c1CCNCC1CCN(CC2CCCCC2)CC1.O=C(O)C(F)(F)F | 94 |
| CCOC(=O)CCCCCNC[C@H](O)c1ccccc1.Cl | 0 |
| O=C(NC1CCCCC1)C(c1cccs1)N(CCc1ccccc1)C(=O)c1ccco1 (stereo not given) | 63 |
| CC(=O)c1c(Cc2ccccc2Cl)c[nH]c1C | 53 |
| C=Cc1ccc(-c2c(C)[nH]c(C)c(Br)c2=O)cc1 | 96 |
| O=C(O)C(F)(F)F.O=S(=O)(NCCN1CCCC1)c1ccc(-c2cccc(CNC3Cc4ccccc4C3)c2)cc1F | 62 |
| CN1CCN(C(C(=O)NCc2cc(Cl)cc(Cl)c2)c2ccccc2-c2ccsc2)CC1 (stereo not given) | 80 |
| COc1cc(CN2CCC(NC(=O)[C@H](Cc3ccccc3)NC(=O)Nc3ccc(Oc4ccccc4)cc3)C2)ccc1O (stereo not given in full) | 0 |
| COc1ccc(NC(=O)[C@H](CC(C)C)Nc2cc(C)nc(NCCc3cccs3)n2)cc1.O=C(O)C(F)(F)F | 68 |
| N=C(N)Nc1nc(-c2cccc(NC(=O)NCC(c3ccccc3)c3ccccc3)c2)cs1 | 87 |
| CS(=O)(=O)CCNCc1cccc(-c2cc3c(Nc4ccc(OCc5cccc(F)c5)c(Cl)c4)ncnc3s2)c1.O=C(O)C(F)(F)F | 97 |
| c1ccc(COc2ccccc2COc2ccccc2-c2ccc3cccnc3n2)cc1 | 95 |
| Cl.N=C(N)c1ccc(NN=Cc2ccc(Oc3ccc(C(=N)N)cc3)cc2)cc1 | 100 |
| CC(C)CNCc1cccc(-c2cccc(CN(CCCN3CCN(C)CC3)C(=O)Nc3ccccc3)c2)c1.O=C(O)C(F)(F)F | 76 |
| Cc1ccc(-c2cc(C(=O)Nc3ccc(S(=O)(=O)N4CCCCC4)cc3)[nH]n2)c(O)c1 | 92 |
| Nc1nc(N)c2c(ccc3c2ccn3Cc2ccccn2)n1 | 94 |
| COc1ccc(-c2ccc(CNC(=O)c3cccc(C#N)c3)c(F)c2)cc1CN1CCCN(C)CC1.O=C(O)C(F)(F)F | 30 |

| SMILES | Inhibition [%] |
| --- | --- |
| COc1cc2nccc(Nc3ccc(OCc4ccc(NC(C)=O)cc4)cc3)c2cc1OC.Cl | 95 |
| Cc1cc(N2CCC(N(C)C)C2)nc(Nc2ccc(Cl)cc2)n1 (stereo not given) | 17 |
| O=C(O)/C=C\C(=O)O.c1ccc(COc2ccnc(NCCCOc3cccc(CN4CCCCC4)c3)c2)cc1 | 51 |
| CC1(C)N=C(N)N=C(N)N1c1cccc(C(F)(F)F)c1.Cl | 68 |
| COc1ccc(C(=O)Nc2ccc3nc(N4CCCCC4)cc(C)c3c2)cc1[N+](=O)[O-] | 7 |
| O=C(Nc1ccc(Cl)cc1)Nc1ccc2c(c1)N1CCN=C1S2 | 100 |
| Cc1cc(NC(=O)NCCN2CCC(NS(=O)(=O)c3ccccc3Cl)C2)c2ccccc2n1 (stereo not given) | 43 |
| O=C(O)C[C@H](NC(=O)c1cc(-c2ccc3c(c2)OCO3)no1)C(=O)O.O=C(O)C[C@H](NC(=O)c1conc1-c1ccc2c(c1)OCO2)C(=O)O | 0 |
| CCCCn1c(-c2ccco2)nc2c(c(=O)c3ccccc3n2C)c1=O | 64 |
| N#Cc1ccccc1C(=O)N(Cc1cncn1Cc1cccc(F)c1)CC1CC1 | 92 |
| CCOC(=O)c1ccc(N2CCN(c3cc(C)ccc3C)CC2)c(NC(=O)Nc2ccc(Cl)c(Cl)c2)c1 | 42 |
| Cc1cccc2nc(-c3ccc(-c4ccc(NC(=O)NCc5cccc(F)c5)cc4)cc3)[nH]c12 | 12 |
| Cc1ncccc1C(=O)Nc1cccc(-c2cccc(-c3nc4cc(C(F)(F)F)ccc4[nH]3)c2)c1 | 30 |
| NC(=O)c1cc2nc(Nc3ccc(F)cc3)nc(Nc3ccc(S(N)(=O)=O)cc3)c2[nH]1.O=CO | 99 |
| CNCCNCc1ccc(-c2ccc(-c3nc4cc(F)ccc4[nH]3)s2)cc1.O=C(O)C(F)(F)F | 55 |
| CC(OC(=O)c1ccc(C(=O)NCC2CC2)cc1)C(C)(C)C (stereo not given) | 86 |
| CC(C)NCc1ccc(-c2cccc(NC(=O)c3ccc(Cl)cc3)c2)cc1.O=C(O)C(F)(F)F | 82 |
| Cc1ccc2nc3c(cc(C(=O)NCc4ccccc4)c(=N)n3CCCn3ccnc3)c(=O)n2c1 | 0 |
| O=S(=O)(c1cc(Cl)c(Cl)cc1Cl)N1CCCCC(c2ccc(C(F)(F)F)cc2)=N1 | 99 |
| COc1ccccc1/C=C/C(=O)N(C)C1CCN(CCCCCNC(=O)/C=C/c2ccc(Cl)c(Cl)c2)CC1 | 63 |

Test system: HepG2
Test: GSK_TCMDC: Percent inhibition of human HepG2 cell line. Test compounds present at 10uM.
Format: functional

| SMILES | Inhibition [%] |
| --- | --- |
| COc1ccc(F)cc1-c1ccccc1CNC(=O)CN(C)S(=O)(=O)c1cc(C)cc(Cl)c1C | 0 |
| CC(C)c1cccc(C(NC(=O)[C@H]2Cc3ccccc3CN2C(=O)c2cccc(N3CCOCC3)c2)C2CCCC2)c1 (stereo not given in full) | 3 |
| Cn1nc(-c2cccc(CNCc3ccccc3)c2)c2cnc(NC3CCCC3)nc21 | 5 |
| Clc1cccc(Cl)c1CCNCC1CCN(CC2CCCCC2)CC1.O=C(O)C(F)(F)F | 39 |
| CCOC(=O)CCCCCNC[C@H](O)c1ccccc1.Cl | 2 |
| O=C(NC1CCCCC1)C(c1cccs1)N(CCc1ccccc1)C(=O)c1ccco1 (stereo not given) | 0 |
| CC(=O)c1c(Cc2ccccc2Cl)c[nH]c1C | 0 |
| C=Cc1ccc(-c2c(C)[nH]c(C)c(Br)c2=O)cc1 | 0 |
| O=C(O)C(F)(F)F.O=S(=O)(NCCN1CCCC1)c1ccc(-c2cccc(CNC3Cc4ccccc4C3)c2)cc1F | 41 |
| CN1CCN(C(C(=O)NCc2cc(Cl)cc(Cl)c2)c2ccccc2-c2ccsc2)CC1 (stereo not given) | 11 |
| COc1cc(CN2CCC(NC(=O)[C@H](Cc3ccccc3)NC(=O)Nc3ccc(Oc4ccccc4)cc3)C2)ccc1O (stereo not given in full) | 10 |
| COc1ccc(NC(=O)[C@H](CC(C)C)Nc2cc(C)nc(NCCc3cccs3)n2)cc1.O=C(O)C(F)(F)F | 5 |
| N=C(N)Nc1nc(-c2cccc(NC(=O)NCC(c3ccccc3)c3ccccc3)c2)cs1 | 0 |
| CS(=O)(=O)CCNCc1cccc(-c2cc3c(Nc4ccc(OCc5cccc(F)c5)c(Cl)c4)ncnc3s2)c1.O=C(O)C(F)(F)F | 5 |
| c1ccc(COc2ccccc2COc2ccccc2-c2ccc3cccnc3n2)cc1 | 0 |
| Cl.N=C(N)c1ccc(NN=Cc2ccc(Oc3ccc(C(=N)N)cc3)cc2)cc1 | 18 |
| CC(C)CNCc1cccc(-c2cccc(CN(CCCN3CCN(C)CC3)C(=O)Nc3ccccc3)c2)c1.O=C(O)C(F)(F)F | 25 |
| Cc1ccc(-c2cc(C(=O)Nc3ccc(S(=O)(=O)N4CCCCC4)cc3)[nH]n2)c(O)c1 | 6 |
| Nc1nc(N)c2c(ccc3c2ccn3Cc2ccccn2)n1 | 66 |
| COc1ccc(-c2ccc(CNC(=O)c3cccc(C#N)c3)c(F)c2)cc1CN1CCCN(C)CC1.O=C(O)C(F)(F)F | 8 |

| SMILES | Inhibition [%] |
| --- | --- |
| COc1cc2nccc(Nc3ccc(OCc4ccc(NC(C)=O)cc4)cc3)c2cc1OC.Cl | 24 |
| Cc1cc(N2CCC(N(C)C)C2)nc(Nc2ccc(Cl)cc2)n1 (stereo not given) | 11 |
| O=C(O)/C=C\C(=O)O.c1ccc(COc2ccnc(NCCCOc3cccc(CN4CCCCC4)c3)c2)cc1 | 22 |
| CC1(C)N=C(N)N=C(N)N1c1cccc(C(F)(F)F)c1.Cl | 60 |
| COc1ccc(C(=O)Nc2ccc3nc(N4CCCCC4)cc(C)c3c2)cc1[N+](=O)[O-] | 17 |
| O=C(Nc1ccc(Cl)cc1)Nc1ccc2c(c1)N1CCN=C1S2 | 15 |
| Cc1cc(NC(=O)NCCN2CCC(NS(=O)(=O)c3ccccc3Cl)C2)c2ccccc2n1 (stereo not given) | 1 |
| O=C(O)C[C@H](NC(=O)c1cc(-c2ccc3c(c2)OCO3)no1)C(=O)O.O=C(O)C[C@H](NC(=O)c1conc1-c1ccc2c(c1)OCO2)C(=O)O | 0 |
| CCCCn1c(-c2ccco2)nc2c(c(=O)c3ccccc3n2C)c1=O | 11 |
| N#Cc1ccccc1C(=O)N(Cc1cncn1Cc1cccc(F)c1)CC1CC1 | 0 |
| CCOC(=O)c1ccc(N2CCN(c3cc(C)ccc3C)CC2)c(NC(=O)Nc2ccc(Cl)c(Cl)c2)c1 | 7 |
| Cc1cccc2nc(-c3ccc(-c4ccc(NC(=O)NCc5cccc(F)c5)cc4)cc3)[nH]c12 | 46 |
| Cc1ncccc1C(=O)Nc1cccc(-c2cccc(-c3nc4cc(C(F)(F)F)ccc4[nH]3)c2)c1 | 34 |
| NC(=O)c1cc2nc(Nc3ccc(F)cc3)nc(Nc3ccc(S(N)(=O)=O)cc3)c2[nH]1.O=CO | 2 |
| CNCCNCc1ccc(-c2ccc(-c3nc4cc(F)ccc4[nH]3)s2)cc1.O=C(O)C(F)(F)F | 22 |
| CC(OC(=O)c1ccc(C(=O)NCC2CC2)cc1)C(C)(C)C (stereo not given) | 10 |
| CC(C)NCc1ccc(-c2cccc(NC(=O)c3ccc(Cl)cc3)c2)cc1.O=C(O)C(F)(F)F | 20 |
| Cc1ccc2nc3c(cc(C(=O)NCc4ccccc4)c(=N)n3CCCn3ccnc3)c(=O)n2c1 | 10 |
| O=S(=O)(c1cc(Cl)c(Cl)cc1Cl)N1CCCCC(c2ccc(C(F)(F)F)cc2)=N1 | 9 |
| COc1ccccc1/C=C/C(=O)N(C)C1CCN(CCCCCNC(=O)/C=C/c2ccc(Cl)c(Cl)c2)CC1 | 71 |
